PLK1 PBD block: PLK1 (human) polo-box domain binding inhibition. P53350. Plk1 PBD binding of FITC phosphopeptide, fluorescence polarization. Potency, µM, usual class: inhibitors. actives 2.8% (n = 360,000). AID 720504; further: series mostly up to about 57 µM; nearly all actives have a fitted effect of over 65% in size
Target sequence (P53350 whole entry, looked up, the tested form may be a part): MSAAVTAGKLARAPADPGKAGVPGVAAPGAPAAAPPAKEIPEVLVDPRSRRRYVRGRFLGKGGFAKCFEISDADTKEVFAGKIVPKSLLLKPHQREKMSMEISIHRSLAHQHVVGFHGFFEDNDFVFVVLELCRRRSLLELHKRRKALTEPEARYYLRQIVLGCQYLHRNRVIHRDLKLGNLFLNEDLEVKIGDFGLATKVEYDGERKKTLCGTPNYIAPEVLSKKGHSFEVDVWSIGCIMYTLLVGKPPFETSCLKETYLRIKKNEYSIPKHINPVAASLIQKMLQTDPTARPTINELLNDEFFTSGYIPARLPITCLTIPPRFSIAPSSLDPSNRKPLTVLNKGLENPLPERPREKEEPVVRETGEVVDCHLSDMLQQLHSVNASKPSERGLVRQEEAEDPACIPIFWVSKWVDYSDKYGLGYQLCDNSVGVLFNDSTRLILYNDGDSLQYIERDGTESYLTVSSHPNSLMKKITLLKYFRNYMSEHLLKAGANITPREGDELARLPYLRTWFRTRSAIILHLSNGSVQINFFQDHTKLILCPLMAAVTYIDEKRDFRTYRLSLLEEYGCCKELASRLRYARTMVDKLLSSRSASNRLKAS
Sfp inh: Sfp phosphopantetheinyl transferase inhibition. Biochemical Sfp PPTase activity, qHTS. Potency, µM, usual class: inhibitors. actives 3.5% (n = 310,000). AID 1490;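 further: the enzyme is Sfp with the accession as filed and its product quenches rhodamine fluorescence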
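Buffer: 50 mM Hepes-Na pH 7.6, 10 mM MgCl2, 0.01% Nonidet P-40, 0.01% BSA. Enzyme 15 nM, pre-exposed to compound 15 min; substrates then added and fluorescence change tracked over 30 min.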
JMJD2A Tudor inh: blocks the human JMJD2A Tudor domain; actives 4.4% (n = 390,000); O75164; AID 504339; Potency, µM (highest dose often 114 µM), hits mostly inhibitors; AlphaScreen JMJD2A-Tudor / H3K4me3 peptide binding; further: nearly all actives have a fitted effect of over 50% in size
G9a block: G9a (human) methyltransferase inhibition. Q96KQ7. G9a H3K9 monomethylation, AlphaScreen, 2 h. Potency, µM (top dose mostly 102 µM), actives largely listed as inhibitors. actives 8.8% (n = 350,000); further: nearly all actives have a fitted effect of over 75% in size
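Methyltransferase reactions run at room temperature for 2 h (20 nM enzyme, 500 nM biotin-H3K9 peptide, 20 uM SAM) after a 15 min compound preincubation; product detected by AlphaScreen beads and anti-H3K9me1 antibody.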
HP1b binding inh: HP1-beta chromodomain-methylated histone interaction inhibition. P83916. AlphaScreen HP1-beta / biotin-H3K9me3 peptide binding. Potency, µM (top dose mostly 114 µM), actives largely listed as inhibitors. actives 0.56% (n = 390,000). AID 540317; further: nearly all actives have a fitted effect of over 70% in size
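Compound inhibition of the preformed complex between 50 nM HP1-beta and 50 nM biotinylated H3K9me3 peptide was read by AlphaScreen. Buffer was PBS pH 7.4 with 0.01% Tween-20. Incubations ran 30 min at room temperature, with 10 ug/mL donor/acceptor beads.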
BAZ2B block: inhibitors of human BAZ2B bromodomain; AlphaScreen BAZ2B-H3K14Ac peptide displacement; actives 4.4% (n = 360,000); Potency, µM (doses to about 114 µM), usual class: inhibitors; Q9UIF8; further: nearly all actives have a fitted effect of over 60% in size
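AlphaScreen luminescence quantifies BAZ2B engagement of H3K14Ac peptide; the protein and biotinylated peptide are both at 50 nM final, buffer PBS pH 7.4 with 0.01% Tween-20, all steps at room temperature.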
A number is an active result; i = inactive; ? = inconclusive; nt = no result given; [ ] = remark or other dose. Most compounds without a hit are left out; they make up all but 12% or so of the library. The call rests on the fitted dose curve; in most records, active means well fitted curve in the direction sought with a large enough effect; inconclusive means small, poorly fitted or top-dose-only effect, or another doubt; inactive means no such curve, though single readings can be large; an effect the other way counts as inactive or inconclusive.

SMILES | PLK1 PBD block | Sfp inh | JMJD2A Tudor inh | G9a block | HP1b binding inh | BAZ2B block
O=C(CN1C(=O)CSc2ccc(S(=O)(=O)N3CCOCC3)cc21)NCc1ccc(Cl)cc1 | i | i | i | i | i | i
Cc1ccc(N(CCC(=O)N2CCOCC2)S(=O)(=O)c2ccccc2)cc1 | i | nt | i | 0.71µM | i | i
O=C(CCS(=O)(=O)c1ccccc1Cl)NCc1ccc(F)cc1 | ? | i | i | 50.1µM | i | i
CCC1CCc2c(sc(NC(=O)c3ccco3)c2C(N)=O)C1 (stereo not given) | i | i | ? | i | i | i
O=C1NC(=S)NC1=Cc1ccco1 | 23.8µM | nt | 22.4µM | nt | 35.5µM | nt
CCCCCSc1nnc2c(n1)OC(c1cccn1C)N(C(C)=O)c1ccccc1-2 (stereo not given) | i | i | 28µM | ? | ? | ?
O=C(O)CCC(C(=O)O)n1c(O)c(C2=c3ccccc3=NC2=O)sc1=S (stereo not given) | i | i | i | ? | i | ?
O=C1NC[C@@H](c2ccccc2)OC(=O)[C@@H](Cc2ccc(F)cc2)C/C=C\C[C@@H]1CC(=O)N(CCO)Cc1ccccc1 | i | nt | i | nt | i | nt
CC(C)(C)c1cc(=O)[nH]c(SCc2ccccc2Cl)n1 | i | i | i | i | i | i
O=C1NC(=Nc2ccc(O)cc2)S/C1=C\C=C\c1ccco1 | ? | i | i[11.4 µM] | 50.1µM | i | ?
O=C(Nc1cccc(OC(F)(F)F)c1)c1cccc2c(-c3cccnc3)coc12 | i | nt | nt | nt | nt | nt
COc1ccc(C2(CNC(=O)/C=C/c3ccco3)CCCC2)cc1OC | ? | 22µM | i | ? | i | ?
COC(=O)c1c(-c2cccs2)csc1NC(=O)c1cccc(Cl)c1 | nt | nt | i | ? | i | i
O=C(Nc1sc2c(c1C(=O)O)CCC2)c1ccccc1 | ? | i | ? | ? | i | 79µM
CCOc1ccc(S(=O)(=O)N(CC)CC)cc1NS(=O)(=O)c1ccc(F)c(F)c1F | 9.47µM | i | 50.1µM | i | i | i
O=c1c2ccccc2nnn1CSc1nnc(-c2cccnc2)n1-c1ccccc1F | i | i | i | 50µM | i | i
O=C(O)c1ccccc1C(=O)Nc1ccc(-n2ccc(C(F)(F)F)n2)cc1 | i | i | i | 79µM | i | i
Cc1ccc[n+](CC(=O)c2ccc(Br)cc2)c1 | i | i | i | i | i | i
Cc1ccc(-c2nn(-c3ccccc3)cc2/C=N/n2c(-c3ccncc3)n[nH]c2=S)cc1 | i | i | ? | ? | i | i
CCOc1ccccc1CNC(=O)c1ccc2nc(Cc3ccc(OC)cc3)oc2c1 | nt | nt | i | i | i | i
CC(CN(C)C)CN1c2ccccc2Sc2ccc(C(F)(F)F)cc21 (stereo not given) | nt | i | nt | i[12.7 µM] | nt | nt
CCOc1ccccc1CN1CCCC(C(=O)c2ccc(OC)c(OC)c2)C1 (stereo not given) | i | i | i | i | i | i
O=C(COC(=O)CCc1ccccc1)NNC(=O)c1ccccc1 | i | nt | i | nt | i | nt
O=C1CCc2cc(S(=O)(=O)Nc3ccc4ncccc4c3)ccc2N1 | nt | nt | i | nt | nt | nt
CC(C)S(=O)(=O)C1=NSC2=NC(=O)/C(=C\c3ccc(-c4ccccc4)o3)C(=N)N21 | 30µM | i | i | ? | i | ?
SMILES | PLK1 PBD block | Sfp inh | JMJD2A Tudor inh | G9a block | HP1b binding inh | BAZ2B block
CCOC(=O)C1CCN(C(c2ccc(SC)cc2)c2c(O)cc(C)n(Cc3ccco3)c2=O)CC1 (stereo not given) | nt | nt | 56.2µM | ? | i | i
Cc1cccc(NC(=O)CCN2C(=O)C3C4C=CC(C4)C3C2=O)n1 (stereo not given) | 11.9µM | i | i[11.4 µM] | i | i | i
CCCCc1c(C)nc2nc(SCc3ccc(Cl)cc3)[nH]n2c1=O | i | i | i | ? | i | i
CC1(C)OC(C(O)(c2cc(C(F)(F)F)cc(C(F)(F)F)c2)c2cc(C(F)(F)F)cc(C(F)(F)F)c2)C(C(O)(c2cc(C(F)(F)F)cc(C(F)(F)F)c2)c2cc(C(F)(F)F)cc(C(F)(F)F)c2)O1 (stereo not given) | nt | i | nt | nt | nt | nt
CSc1ccc(CN(C)C(=O)c2cc(Cl)c3c(c2)OCCO3)cc1 | i | i | i | 56.2µM | i | ?
O=[N+]([O-])c1cc(S(=O)(=O)N2CCCC2)ccc1NN=C1CCCCC1 | i | i | i | i | i | i
Cc1ccccc1-n1c(Cn2c(=O)sc3ccccc32)nnc1SCC(=O)Nc1nccs1 | i | i | i | i | i | i
COCC1C2CC[C@H]3C(OCc4ccc(OC)cc4)OC[C@]4(C)[C@H]3C2=C(CN4C(=O)OC(C)(C)C)[C@H](C)C1COC (stereo not given in full) | nt | i | nt | nt | nt | nt
Cc1ccc(C(=O)NCCCNCCCN(C)C)cn1 | i | i | 50.1µM | ? | i | ?
Cc1cccc(NC(=S)Nc2cccc(C)n2)n1 | i | i | i | i | i | i
COc1cc(C(C)C)c2c(c1)S(=O)(=O)N(COc1cc(=O)n3cccc(OCCN4CCCCC4)c3n1)C2=O | nt | i | nt | nt | nt | nt
COc1ccc(CCNC2=C(Cl)C(=O)N(CCc3ccccc3)C2=O)cc1OC | i | i | i | i | i | i
Cc1ccc(/C=N/NC(=O)CNC(=O)c2ccc(S(=O)(=O)N3CCCC3)cc2)o1 | i | i | i | 45µM | i | i
CCCCC(=O)NC(c1ccccc1)c1ccc2cccnc2c1O (stereo not given) | i | i | i | i | i | 39.8µM
Cc1noc(C)c1C(=O)Nc1cc(S(=O)(=O)N2CCCCC2)ccc1N(C)C | i | nt | i | 40µM | i | i
COCC(=O)Nc1ccc(Nc2ccccc2)cc1 | i | 70.8µM | i | ? | i | 39.8µM
COc1ccc2c(c1)c1c(c(=O)n(-c3cccc(C)c3)c(=O)n1CC(=O)NCc1ccc(C)cc1)n2C | nt | nt | i | i | i | i
O=C(NC(=S)Nc1cccc2cnccc12)c1ccccc1 | i | 45µM | i | 40µM | i | i
N[C@@H](CCCP(=O)(O)O)C(=O)O | nt | i | nt | nt | nt | nt
COc1ccc(-n2nnnc2-c2ccc(S(C)(=O)=O)cc2Cl)cc1 | i | i | i | i[2.33 µM] | i | i
COc1ccc(CC(=O)OCc2csc(CC(=O)Nc3ccc(C)cc3)n2)cc1 | i | nt | i | nt | i | nt
O=c1c2ccccc2[nH]c2ccc(O)cc12 | 29.9µM | i | ? | 39.8µM | ? | 56.2µM
COCCNC(=O)CN1C(=O)COc2ccc(S(=O)(=O)N3CCCC3)cc21 | nt | nt | i | i | i | i
O=C(c1ccc(S(=O)(=O)N2CCCC2)cc1)N1CCN(c2cccc(Cl)c2)CC1 | i | i | i | i | i | i
CCOC(=O)c1ccc(NC(=O)CC2OCCN(CC)C2=O)cc1 (stereo not given) | i | i | i | ? | i | i
SMILES | PLK1 PBD block | Sfp inh | JMJD2A Tudor inh | G9a block | HP1b binding inh | BAZ2B block
O=C(Nc1ncc2c(n1)CC(c1ccco1)CC2=O)c1ccco1 (stereo not given) | i | 32µM | i | i | i | i
CCC(Sc1nnc(C)s1)C(=O)Nc1nccs1 (stereo not given) | i | i | i | i | i | i
Cc1ccc(C(=O)Nc2cccc(C(=O)N/N=C/c3ccc(O)cc3)c2)cc1 | i | i | i | i | i | i
C/C(CCN1CCCCc2nc(C)c(C)cc21)=N\O[C@H](C)c1cn([C@H](CO)Cc2ccccc2)nn1 | nt | i | nt | 56µM | nt | i
CC(C)c1nnc(NC(=O)c2cccc(NC(=O)C(F)(F)F)c2)s1 | 21.2µM | ? | i | 12.6µM | i | i
Cc1ccc(OCCCN(C)C)c(Br)c1 | i | i | 3.2µM | ? | ? | 79µM
